Measured values: PubChem BioAssay AID1159580 (chemical genetic matrix, 2015)
Screen size: about 5,500 compounds; about 2,000 (36%) were called active. Not shown: some 18% with an inconclusive outcome. Cut-off read from the data, not from the text of the source: active = normalized growth mostly below about 0.91 (no sharp cut-off); inconclusive = no clear call, values can overlap the other calls; inactive = mostly above about 0.92. The list shows a part of the results.

Assay: chemical genetic growth profiling, strain panel (AID 1159580);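 note: tested at 20 µM; growth read once vehicle control cultures reached saturation at 30 °C; 1 = growth at the plate median or of vehicle wells; lower values mean less growth of the strain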
Details: growth OD
[1] = S. cerevisiae deletion strains, locus YBR021W, strain FUR4, active compounds read low
[2] = S. cerevisiae deletion strains, locus YBR229C, strain ROT2, active compounds read low
[3] = S. cerevisiae deletion strains, locus YCL029C, strain bik1, active compounds read low
[4] = S. cerevisiae deletion strains, locus YDL035C, strain GPR1, active compounds read low
[5] = S. cerevisiae deletion strains, locus YDL074C, strain BRE1, active compounds read low
[6] = S. cerevisiae deletion strains, locus YDL101C, strain DUN1, active compounds read low
[7] = S. cerevisiae deletion strains, locus YDL185W, strain tfp1, active compounds read low
[8] = S. cerevisiae deletion strains, locus YDL192W, strain arf1, active compounds read low
[9] = S. cerevisiae deletion strains, locus YDR101C, strain arx1, active compounds read low
[10] = S. cerevisiae deletion strains, locus YDR150W, strain NUM1, active compounds read low
[11] = S. cerevisiae deletion strains, locus YDR162C, strain NBP2, active compounds read low
[12] = S. cerevisiae deletion strains, locus YDR318W, strain mcm21, active compounds read low
[13] = S. cerevisiae deletion strains, locus YDR388W, active compounds read low
[14] = S. cerevisiae deletion strains, locus YDR502C, strain sam2, active compounds read low
[15] = S. cerevisiae deletion strains, locus YEL061C, strain CIN8, active compounds read low
[16] = S. cerevisiae deletion strains, locus YER110C, active compounds read low
[17] = S. cerevisiae deletion strains, locus YER155C, strain BEM2, active compounds read low
[18] = S. cerevisiae deletion strains, locus YER167W, strain BCK2, active compounds read low
[19] = S. cerevisiae deletion strains, locus YGL078C, strain dbp3, active compounds read low
[20] = S. cerevisiae deletion strains, locus YGL086W, strain mad1, active compounds read low
[21] = S. cerevisiae deletion strains, locus YGL248W, strain PDE1, active compounds read low
[22] = S. cerevisiae deletion strains, locus YGR135W, strain pre9, active compounds read low
[23] = S. cerevisiae deletion strains, locus YGR252W, strain gcn5, active compounds read low
[24] = S. cerevisiae deletion strains, locus YHR030C, strain SLT2, active compounds read low
[25] = S. cerevisiae deletion strains, locus YHR079C, strain IRE1 (second series), active compounds read low
[26] = S. cerevisiae deletion strains, locus YHR094C, strain hxt1, active compounds read low
[27] = S. cerevisiae deletion strains, locus YHR129C, strain ARP1, active compounds read low
[28] = S. cerevisiae deletion strains, locus YHR200W, strain rpn10, active compounds read low
[29] = S. cerevisiae deletion strains, locus YIL066C, strain RNR3, active compounds read low
[30] = S. cerevisiae deletion strains, locus YIL073C, strain SPO22, active compounds read low
[31] = S. cerevisiae deletion strains, locus YIL125W, strain kgd1, active compounds read low
[32] = S. cerevisiae deletion strains, locus YIR030C, strain dcg1, active compounds read low
[33] = S. cerevisiae deletion strains, locus YJL095W, strain BCK1, active compounds read low
[34] = S. cerevisiae deletion strains, locus YJL134W, strain LCB3, active compounds read low
[35] = S. cerevisiae deletion strains, locus YJL168C, strain set2, active compounds read low
[36] = S. cerevisiae deletion strains, locus YJL187C, strain SWE1 (second series), active compounds read low
[37] = S. cerevisiae deletion strains, locus YJR043C, strain POL32, active compounds read low
[38] = S. cerevisiae deletion strains, locus YJR075W, strain HOC1, active compounds read low
[39] = S. cerevisiae deletion strains, locus YKL009W, strain mrt4, active compounds read low
[40] = S. cerevisiae deletion strains, locus YKL068W, active compounds read low
[41] = S. cerevisiae deletion strains, locus YKL085W, strain MDH1 (second series), active compounds read low
[42] = S. cerevisiae deletion strains, locus YKL085W, strain MDH1, active compounds read low
[43] = S. cerevisiae deletion strains, locus YKR001C, strain vps1, active compounds read low
[44] = S. cerevisiae deletion strains, locus YLR039C, strain RIC1, active compounds read low
[45] = S. cerevisiae deletion strains, locus YLR058C, strain SHM2, active compounds read low
[46] = S. cerevisiae deletion strains, locus YLR102C, strain apc9, active compounds read low
[47] = S. cerevisiae deletion strains, locus YLR262C, strain YPT6, active compounds read low
[48] = S. cerevisiae deletion strains, locus YLR268W, strain sec22, active compounds read low
[49] = S. cerevisiae deletion strains, locus YLR330W, strain CHS5, active compounds read low
[50] = S. cerevisiae deletion strains, locus YLR342W, strain FKS1 (second series), active compounds read low
[51] = S. cerevisiae deletion strains, locus YLR371W, strain rom2, active compounds read low
[52] = S. cerevisiae deletion strains, locus YLR418C, strain cdc73, active compounds read low
[53] = S. cerevisiae deletion strains, locus YML016C, strain PPZ1, active compounds read low
[54] = S. cerevisiae deletion strains, locus YML032C, strain rad52, active compounds read low
[55] = S. cerevisiae deletion strains, locus YML124C, strain tub3, active compounds read low
[56] = S. cerevisiae deletion strains, locus YMR078C, strain ctf18, active compounds read low
[57] = S. cerevisiae deletion strains, locus YMR223W, strain ubp8, active compounds read low
[58] = S. cerevisiae deletion strains, locus YMR263W, strain SAP30, active compounds read low
[59] = S. cerevisiae deletion strains, locus YMR307W, strain GAS1, active compounds read low
[60] = S. cerevisiae deletion strains, locus YNL067W, strain RPL9B, active compounds read low
[61] = S. cerevisiae deletion strains, locus YNL128W, strain TEP1, active compounds read low
[62] = S. cerevisiae deletion strains, locus YNL233W, strain BNI4, active compounds read low
[63] = S. cerevisiae deletion strains, locus YNL250W, strain rad50, active compounds read low
[64] = S. cerevisiae deletion strains, locus YNL271C, strain bni1, active compounds read low
[65] = S. cerevisiae deletion strains, locus YNL298W, strain CLA4, active compounds read low
[66] = S. cerevisiae deletion strains, locus YNL307C, strain MCK1, active compounds read low
[67] = S. cerevisiae deletion strains, locus YNL322C, strain KRE1, active compounds read low
[68] = S. cerevisiae deletion strains, locus YNR052C, strain pop2, active compounds read low
[69] = S. cerevisiae deletion strains, locus YOL012C, strain htz1
[70] = S. cerevisiae deletion strains, locus YOL147C, strain pex11, active compounds read low
[71] = S. cerevisiae deletion strains, locus YOR061W, strain CKA2, active compounds read low
[72] = S. cerevisiae deletion strains, locus YOR069W, strain VPS5, active compounds read low
[73] = S. cerevisiae deletion strains, locus YOR136W, strain idh2, active compounds read low
[74] = S. cerevisiae deletion strains, locus YOR144C, strain elg1, active compounds read low
[75] = S. cerevisiae deletion strains, locus YOR184W, strain ser1, active compounds read low
[76] = S. cerevisiae deletion strains, locus YOR316C, strain cot1, active compounds read low
[77] = S. cerevisiae deletion strains, locus YPR119W, strain clb2, active compounds read low
[78] = S. cerevisiae deletion strains, locus YPR141C, strain kar3, active compounds read low
[79] = S. cerevisiae deletion strains, locus YPR163C, strain tif3, active compounds read low
[80] = S. cerevisiae deletion strains, locus YPR167C, strain met16, active compounds read low
[81] = S. cerevisiae deletion strains, strain wtn01, active compounds read low
[82] = S. cerevisiae deletion strains, locus YGR078C, strain PAC10, active compounds read low
[83] = S. cerevisiae deletion strains, locus YNL153C, strain GIM3, active compounds read low

Measured: normalized growth

CC(=O)O[C@@H]1CC2C(C)(C)CCC[C@]2(C)C2CC[C@]3(C)C(=CC(=O)O[C@H]3c3ccoc3)[C@@]21C (stereo partly drawn)
inactive: [1] 1.02 | [2] 1.01 | [3] 1 | [4] 1.02 | [5] 1.01 | [6] 1.01 | [7] 1.01 | [8] 0.999 | [9] 1.01 | [10] 1.02 | [11] 1 | [12] 0.981 | [13] 1.01 | [14] 0.977 | [15] 1.02 | [16] 1.01 | [17] 1 | [18] 1.02 | [19] 0.982 | [20] 0.984 | [21] 1.01 | [22] 0.978 | S. cerevisiae deletion strains, locus YGR229C, strain SMI1, active compounds read low 0.97 | [23] 0.993 | [24] 1.02 | [25] 1 | [26] 1 | [27] 1.02 | [28] 1.01 | [29] 1.02 | [30] 1.02 | [31] 1 | [32] 1 | [33] 0.97 | [34] 1.02 | [35] 0.994 | [36] 1 | [37] 1.05 | [38] 1.01 | [39] 1.03 | [40] 0.989 | [41] 1.01 | [42] 1.01 | [43] 0.967 | [44] 0.902 | [45] 1.01 | [46] 1 | [47] 0.928 | [48] 0.973 | [49] 1.02 | [50] 0.983 | [51] 1 | [52] 0.941 | [53] 1.02 | [54] 0.99 | [55] 0.993 | [56] 0.986 | [57] 0.983 | [58] 1.02 | [59] 1.09 | [60] 1.01 | [61] 1.03 | [62] 0.948 | [63] 0.968 | [64] 1 | [65] 0.992 | [66] 0.992 | [67] 1.02 | [68] 0.993 | S. cerevisiae deletion strains, locus YOL006C, strain TOP1, active compounds read low 1.06 | [69] 0.86 | [70] 1.01 | [71] 1.01 | [72] 1.02 | [73] 0.997 | [74] 0.999 | [75] 0.982 | [76] 1 | [77] 0.985 | [78] 1.01 | [79] 0.994 | [80] 0.998 | [81] 0.996

O=C(O)CCC(=O)N1CCCC1C(=O)O (stereo not drawn)
inactive: S. cerevisiae deletion strains, locus YAL040C, strain CLN3, active compounds read low 1.03 | S. cerevisiae deletion strains, locus YCL061C, strain MRC1 (second series), active compounds read low 1 | [10] 0.998 | S. cerevisiae deletion strains, locus YDR363W, strain ESC2, active compounds read low 1.02 | S. cerevisiae deletion strains, locus YER002W, strain NOP16, active compounds read low 1.01 | [82] 0.979 | [38] 1.03 | [58] 1.01 | [59] 0.972 | [61] 0.999 | [83] 1.24 | S. cerevisiae deletion strains, locus YNL175C, strain NOP13, active compounds read low 0.991 | S. cerevisiae deletion strains, locus YNL197C, strain WHI3, active compounds read low 0.993 | S. cerevisiae deletion strains, locus YNL224C, strain SQS1, active compounds read low 0.992 | [67] 1.02 | S. cerevisiae deletion strains, locus YOR083W, strain WHI5 (second series), active compounds read low 0.989

O=C(O)c1cc(O)ccc1O
inactive: S. cerevisiae deletion strains, locus YAL013W, strain DEP1, active compounds read low 0.986 | [1] 0.948 | [2] 0.992 | [3] 0.994 | [4] 0.995 | [5] 0.978 | [6] 0.999 | [7] 1 | [8] 0.993 | [9] 0.965 | [10] 0.993 | [11] 1.01 | [12] 1.01 | [13] 0.989 | [14] 0.989 | [15] 0.998 | [16] 0.981 | [17] 0.996 | [18] 0.988 | [19] 0.988 | [20] 0.975 | [21] 1.02 | [82] 1.02 | [22] 1.01 | [23] 1.12 | [24] 0.989 | [25] 0.986 | [26] 0.99 | [27] 0.994 | [28] 0.989 | [29] 0.985 | [30] 0.976 | [31] 0.987 | [32] 1 | [33] 1.03 | [34] 0.984 | [35] 0.998 | [36] 1.01 | [37] 1.01 | [39] 0.964 | [40] 0.992 | [41] 1 | [42] 1 | S. cerevisiae deletion strains, locus YKL190W, strain CNB1, active compounds read low 0.997 | [43] 0.985 | [44] 1.05 | [45] 1 | [46] 0.987 | [47] 1.05 | [48] 0.986 | [49] 0.991 | [50] 0.95 | [51] 0.989 | [52] 1.05 | [53] 0.995 | [54] 1.01 | [55] 1 | [56] 0.992 | [57] 1.04 | [59] 1.07 | [60] 1.01 | [83] 1.02 | [62] 1 | [63] 0.976 | [64] 0.994 | [65] 0.994 | [66] 0.98 | [67] 1 | [68] 1 | [69] 1.12 | [70] 0.99 | [71] 0.996 | [72] 0.987 | [73] 0.995 | [74] 0.989 | [75] 1 | [76] 0.985 | S. cerevisiae deletion strains, locus YPL241C, strain CIN2, active compounds read low 1 | [77] 0.994 | [78] 0.981 | [79] 0.999 | [80] 1.01 | [81] 0.943 | S. cerevisiae strains, strain wild type, active compounds read low 0.994
